Measured values published in PubChem BioAssay (Tox21).
Records with an inconclusive call do not appear. The source made the active and inactive calls. Unless noted, calls come from the whole dose curve; as a rule, active = well fitted curve in the direction sought with a large enough effect in the repeat runs; inconclusive = weak or mixed curves; inactive = no such curve, though single readings can be large; an effect the other way counts as inactive or inconclusive.

Experiments:
[1] = qHTS RealTime-Glo MT Cell Viability Assay in HEK293 cells - 24 hour (AID 1224886); note: top concentration of the series differs between compounds; nearly all actives have a fitted effect of over 50% in size
Outline: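 Luminescence generated by NanoLuc from substrate produced by living HEK293 cells served as the viability signal. Each value reflects the reading at its stated time point during continuous 40 h compound exposure at 37 C.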

[2] = qHTS RealTime-Glo MT Cell Viability Assay in HEK293 cells - 8 hour (AID 1224887); note: nearly all actives have a fitted effect of over 50% in size; note: potency is the fitted concentration of half-maximal effect
Outline: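 HEK293 + NanoLuc + prosubstrate, 600 cells/well; 5 h, 37 C/5% CO2; compound 23 nL in DMSO by pintool; 37 C; luminescence read at 0, 8, 16, 24, 32 and 40 h time points.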

[3] = A CellTox Green Cytotoxicity Assay to monitor cytotoxicity in HEK293 cells - 16 hour (AID 1224888); note: nearly all actives have a fitted effect of over 35% in size
Outline: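 Tox21 screen in HEK293: membrane-impermeant cyanine dye fluoresces on binding dead-cell DNA; compound pinned 5 h post-seeding, plates held at 37 C, signal read repeatedly through 40 h.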

[4] = A CellTox Green Cytotoxicity Assay to monitor cytotoxicity in HepG2 cells - 8 hour (AID 1224890); note: nearly all actives have a fitted effect of over 45% in size
Outline: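 Measurements at 0, 8, 16, 24, 32 and 40 h of treatment captured CellTox Green fluorescence in HepG2 cells that had been co-plated with reagent and preincubated 5 h at 37 C/5% CO2.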

[5] = qHTS assay to identify small molecule antagonists of the estrogen receptor alpha (ER-alpha) signaling pathway using the BG1 cell line in the presence of 0.1 nM 17-beta-estradiol - cell viability counter screen (AID 1259241); note: nearly all actives have a fitted effect of over 40% in size
Outline: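 VM7Luc4E2 cells (endogenous full-length ER-alpha, 4xERE-luciferase), cultured 5 days in charcoal-stripped serum, exposed to compounds with 0.1 nM 17beta-estradiol (final) for 22 hr at 37C. Viability read in same wells as live-cell protease fluorescence after 30 min.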

[6] = qHTS assay to identify small molecule antagonists of the androgen receptor (AR) signaling pathway using the MDA cell line in the presence of 0.5 nM R1881 - cell viability counter screen (AID 1259242); note: nearly all actives have a fitted effect of over 45% in size
Outline: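 Concentration-response screen of compounds for toxicity in MDA-kb2 reporter cells: 16 hr at 37C with 0.5 nM R1881, endpoint live-cell protease fluorescence measured in the reporter wells.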

[7] = target: Androgen receptor (Homo sapiens) (UniProt P10275); test: qHTS assay to identify small molecule antagonists of the androgen receptor (AR) signaling pathway using the MDA cell line in the presence of 0.5 nM R1881 (AID 1259243); note: nearly all actives have a fitted effect of over 50% in size; note: potency is the fitted concentration of half-maximal effect
Outline: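 With R1881 held at 0.5 nM (final), compound effects on MMTV-luciferase expression in MDA-kb2 cells were scored by luminescence after a 16 hr, 37C incubation.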

[8] = target: Estrogen receptor (Homo sapiens) (UniProt P03372); test: qHTS assay to identify small molecule antagonists of the estrogen receptor alpha (ER-alpha) signaling pathway using the BG1 cell line in the presence of 0.1 nM 17-beta-estradiol (AID 1259244); note: nearly all actives have a fitted effect of over 50% in size
Outline: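 Compounds were tested against 0.1 nM (final) 17beta-estradiol in VM7Luc4E2 cells, which express full-length ER-alpha and an ERE-luciferase reporter; luminescence was recorded following 22 h exposure.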

[9] = qHTS assay to identify small molecule HDAC inhibitors (AID 1259364); note: potency is the fitted concentration of half-maximal effect;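 note: wild-type HCT-116 cells with endogenous class I/II HDAC activity; nearly all actives have a fitted effect of over 45% in size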
Outline: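 Screening used wild-type human colon HCT-116 cells incubated overnight, dosed with compounds for 2 hours, and assayed with a homogeneous luminogenic HDAC I/II reagent for 30 minutes at room temperature.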

[10] = qHTS assay to identify small molecule HDAC inhibitors - cell viability counter screen (AID 1259365)
Outline: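 Wild-type HCT-116 cells, 1,500/well, cultured overnight, then compound-treated 2 h at 37 C. Viability measured as ATP luminescence with CellTiter-Glo after 30 min at room temperature.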

[11] = qHTS assay to identify small molecule agonists of the sonic hedgehog signaling (Shh) pathway - cell viability counter screen (AID 1259366); note: nearly all actives have a fitted effect of over 50% in size
Outline: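 NIH/3T3-derived Gli1-Luc reporter cells, 2,000 per well, received compound after 4 h and were treated about 23 h at 37C. Viability measured in the same wells by CellTiter-Fluor fluorescence after 1 h.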

[12] = qHTS assay to identify small molecule antagonists of the sonic hedgehog signaling (Shh) pathway - cell viability counter screen (AID 1259367); note: nearly all actives have a fitted effect of over 55% in size
Outline: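 CellTiter-Fluor signal in conditioned medium-stimulated 3T3 Gli1-Luc cells, 23 hr compound exposure, 37C.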

[13] = qHTS assay to identify small molecule agonists of the sonic hedgehog signaling (Shh) pathway (AID 1259368; calls by dose curve; note: nearly all actives have a fitted effect of over 15% in size; note: potency is the fitted concentration of half-maximal effect)
Outline: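 Hedgehog pathway agonism scored by increased firefly luciferase luminescence in 3T3Gli1-Luc cells treated 24 hr at 37 C; detection used a 30 min room-temperature reagent incubation.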

[14] = qHTS assay to identify small molecule antagonists of the sonic hedgehog signaling (Shh) pathway (AID 1259369; calls by dose curve; note: nearly all actives have a fitted effect of over 45% in size)
Outline: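 NIH/3T3 stable Gli1-Luc clone, 2,000 cells/well, 4hr settle; cpd + conditioned medium 24hr; Luc reagent 30min RT; luminescence.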

[15] = qHTS assay to identify small molecule agonists of the androgen receptor (AR) signaling pathway in the presence of an antagonist - cell viability counter screen (AID 1259379);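 note: MDA-kb2 human breast cancer cells carrying an MMTV luciferase reporter; series mostly up to about 92 µM; nearly all actives have a fitted effect of over 25% in size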
Outline: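 MDA-kb2 viability measured by CellTiter-Fluor fluorescence in the same wells as the luciferase signal; nilutamide 3.0uM final; 15-point compound titration; 16 hr at 37C.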

[16] = qHTS assay to identify small molecule agonists of the estrogen receptor beta (ER-beta) signaling pathway - cell viability counter screen (AID 1259380); note: nearly all actives have a fitted effect of over 30% in size
Outline: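 Measured: luminescence from CellTiter-Glo after 30 min at room temperature, added to wells already read for the LiveBLAzer FRET reporter (2 hr substrate); ER-beta-UAS-bla HEK293T cells had 16 hr compound treatment at 37C, 5% CO2.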

[17] = qHTS RealTime-Glo MT Cell Viability Assay in HepG2 cells - 0 hour (AID 1224889); note: nearly all actives have a fitted effect of over 50% in size
Outline: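 Tox21 10K library screened in qHTS format on HepG2 cells carrying RealTime-Glo reagents. Compounds were added after a 5 h preincubation, and the luminescent signal from continuous culture was measured repeatedly during 40 h treatment.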

[18] = target: Estrogen receptor beta (Homo sapiens) (UniProt Q92731); test: qHTS assay to identify small molecule agonists of the estrogen receptor beta (ER-beta) signaling pathway (AID 1259377; active = well fitted activation curve with a large enough effect in the signal ratio in the repeat runs, not every such curve was filed as active; the % refers to the signal ratio)
Outline: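 ER-beta-UAS-bla HEK293T cells in medium with 2% charcoal-stripped FBS were exposed to compounds for 16 h at 37C. Beta-lactamase reporter activity was read as fluorescence after 2 h with LiveBLAzer B/G FRET substrate at room temperature.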

[19] = target: Estrogen receptor beta (Homo sapiens) (UniProt Q92731); test: qHTS assay to identify small molecule antagonists of the estrogen receptor beta (ER-beta) signaling pathway (AID 1259378; active = well fitted inhibition curve with a large enough effect in the signal ratio in the repeat runs, not every such curve was filed as active; the % refers to the signal ratio)
Outline: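 Antagonist mode: compounds added to beta-lactamase reporter HEK293T ER-beta-UAS cells stimulated with E2 (1nM final), 16 hr at 37C. LiveBLAzer B/G FRET substrate, 2 hours room temperature, fluorescence read-out.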

Measured: Potency

Estrogen receptor (Homo sapiens), sequence (P03372 whole entry, looked up): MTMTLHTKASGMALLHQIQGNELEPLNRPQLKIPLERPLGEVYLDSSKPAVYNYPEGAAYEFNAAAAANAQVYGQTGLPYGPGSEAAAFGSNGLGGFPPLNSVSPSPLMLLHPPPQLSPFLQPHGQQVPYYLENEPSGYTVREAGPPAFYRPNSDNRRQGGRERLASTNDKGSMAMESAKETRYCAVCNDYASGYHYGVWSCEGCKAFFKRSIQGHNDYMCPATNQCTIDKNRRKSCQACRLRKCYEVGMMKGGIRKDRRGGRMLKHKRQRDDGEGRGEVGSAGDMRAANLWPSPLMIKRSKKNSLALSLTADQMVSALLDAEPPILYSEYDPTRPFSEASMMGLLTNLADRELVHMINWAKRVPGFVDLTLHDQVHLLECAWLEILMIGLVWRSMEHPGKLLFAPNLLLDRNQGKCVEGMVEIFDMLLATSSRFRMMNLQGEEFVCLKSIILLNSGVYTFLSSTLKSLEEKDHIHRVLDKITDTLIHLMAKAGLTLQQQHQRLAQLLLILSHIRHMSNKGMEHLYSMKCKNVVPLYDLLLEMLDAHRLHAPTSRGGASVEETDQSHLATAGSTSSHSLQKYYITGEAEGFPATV
Androgen receptor (Homo sapiens), sequence (P10275 whole entry, looked up): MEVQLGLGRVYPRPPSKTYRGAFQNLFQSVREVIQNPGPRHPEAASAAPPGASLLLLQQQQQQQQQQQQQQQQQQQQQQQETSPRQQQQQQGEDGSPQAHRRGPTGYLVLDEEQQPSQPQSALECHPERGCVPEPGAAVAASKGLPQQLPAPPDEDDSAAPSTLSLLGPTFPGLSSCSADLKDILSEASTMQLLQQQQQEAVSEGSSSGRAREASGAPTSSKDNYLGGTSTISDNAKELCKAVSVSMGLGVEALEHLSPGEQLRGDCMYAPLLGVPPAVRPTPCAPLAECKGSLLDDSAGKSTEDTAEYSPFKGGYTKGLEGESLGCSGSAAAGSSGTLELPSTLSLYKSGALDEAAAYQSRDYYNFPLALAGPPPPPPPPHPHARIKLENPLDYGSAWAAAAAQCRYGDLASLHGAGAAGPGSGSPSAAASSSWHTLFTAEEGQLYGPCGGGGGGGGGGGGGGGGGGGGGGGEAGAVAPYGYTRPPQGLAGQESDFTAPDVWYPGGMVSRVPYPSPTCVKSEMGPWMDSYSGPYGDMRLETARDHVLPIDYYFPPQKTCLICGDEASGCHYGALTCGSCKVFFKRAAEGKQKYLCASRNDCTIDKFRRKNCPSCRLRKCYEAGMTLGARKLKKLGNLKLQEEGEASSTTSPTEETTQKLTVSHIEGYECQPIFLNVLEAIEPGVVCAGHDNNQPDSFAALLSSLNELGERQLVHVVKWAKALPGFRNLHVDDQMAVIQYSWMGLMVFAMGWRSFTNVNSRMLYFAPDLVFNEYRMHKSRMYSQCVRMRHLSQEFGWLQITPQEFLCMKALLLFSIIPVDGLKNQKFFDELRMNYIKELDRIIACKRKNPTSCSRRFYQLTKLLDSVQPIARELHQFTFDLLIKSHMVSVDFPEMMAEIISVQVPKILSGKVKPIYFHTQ
Estrogen receptor beta (Homo sapiens), sequence (Q92731 whole entry, looked up): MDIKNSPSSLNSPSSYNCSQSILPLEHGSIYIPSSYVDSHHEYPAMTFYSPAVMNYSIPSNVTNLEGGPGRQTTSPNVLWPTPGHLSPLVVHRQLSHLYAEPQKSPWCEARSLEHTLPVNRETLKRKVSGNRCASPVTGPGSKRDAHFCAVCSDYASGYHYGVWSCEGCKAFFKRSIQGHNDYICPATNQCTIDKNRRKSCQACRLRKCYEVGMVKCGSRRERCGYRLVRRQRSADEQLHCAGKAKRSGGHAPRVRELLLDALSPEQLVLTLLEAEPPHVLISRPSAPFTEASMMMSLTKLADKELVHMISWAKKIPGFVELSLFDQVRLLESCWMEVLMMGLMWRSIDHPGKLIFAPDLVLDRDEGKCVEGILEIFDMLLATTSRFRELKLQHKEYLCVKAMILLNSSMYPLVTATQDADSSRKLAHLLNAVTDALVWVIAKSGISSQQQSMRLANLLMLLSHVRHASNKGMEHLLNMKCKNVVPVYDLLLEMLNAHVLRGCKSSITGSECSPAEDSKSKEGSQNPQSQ

Cc1ccc2nc(-c3ccc(N)cc3)sc2c1S(=O)(=O)O
active: [9] 3.8 µM | [13] 1.9 µM
not listed: [17] | [18] | [19]
inactive: all other assays above

NC(=O)C1CO1 (stereo unspecified)
not listed: [5]
inactive: all other assays above

Clc1cccc(Cl)n1
not listed: [1] | [7] | [18] | [19]
inactive: all other assays above

Nc1ccc(Cl)c([N+](=O)[O-])c1
active: [7] 24.3 µM
inactive: [2] | [3] | [17] | [4] | [5] | [6] | [9] | [10] | [13] | [15]

CCOC(=O)[C@H](O)[C@@H](O)C(=O)OCC
not listed: [5] | [17] | [18]
inactive: all other assays above

Cc1ccc2sc3cccc(C)c3c2c1
not listed: [1] | [7]
inactive: all other assays above

C=C1CC[C@H]2O[C@]2(C)CC[C@@H]2[C@@H]1CC2(C)C
active: [2] 49 µM
not listed: [1]
inactive: all other assays above
